Reference: the supplement of paper PMC6555819

Tests used:
Assay in all cases: PBM binding z-score (relative to random genomic background probes); higher = stronger binding; sequences stand for … in GC…GCGATTGACAGCGTAGAATGAAGG
[1] = test system: FXR:RXRa (NR concentration 270 nM, RXRa partner concentration 90 nM)
Procedure, shortened: (§1)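 Binding buffer was PBS pH 7.4 with 2% milk, 0.02% Triton X-100, 1 mM DTT, 0.2 mg/mL BSA and 0.4 mg/ml salmon testes DNA. In it, ligand-free nuclear receptor dimers were incubated 1 h on custom Agilent 4×180K protein-binding microarrays carrying double-stranded probes. Antibodies against each partner (one per run) detected binding, and z-scores were calculated against random background probes after regression normalization of scanned fluorescence.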

[2] = test system: LXRa:RXRa (NR concentration 270 nM, RXRa partner concentration 90 nM)
Procedure, shortened: as §1

[3] = test system: LXRa homodimer (NR concentration 270 nM)
Procedure, shortened: as §1

[4] = test system: LXRb:RXRa (NR concentration 270 nM, RXRa partner concentration 90 nM)
Procedure, shortened: as §1

[5] = test system: LXRb homodimer (NR concentration 270 nM)
Procedure, shortened: as §1

[6] = test system: PPARa:RXRa (NR concentration 270 nM, RXRa partner concentration 90 nM)
Procedure, shortened: as §1

[7] = test system: PPARg:RXRa (NR concentration 180 nM, RXRa partner concentration 90 nM)
Procedure, shortened: as §1

[8] = test system: PPARg:RXRa 270nM:90nM, anti-RXR (NR concentration 270 nM, RXRa partner concentration 90 nM)
Procedure, shortened: as §1

[9] = test system: PPARg:RXRa 30nM:10nM, anti-RXR (NR concentration 30 nM, RXRa partner concentration 10 nM)
Procedure, shortened: as §1

[10] = test system: PPARg:RXRa 90nM:30nM, anti-RXR (NR concentration 90 nM, RXRa partner concentration 30 nM)
Procedure, shortened: as §1

[11] = test system: PPARg:RXRa DBDmut IVT, anti-RXR (DBD mutation: RXRa K156A/R161A, NR concentration 270 nM, RXRa partner concentration 90 nM)
Procedure, shortened: as §1

[12] = test system: PPARg:RXRa IVT, anti-PPARg (NR concentration 270 nM, RXRa partner concentration 90 nM)
Procedure, shortened: as §1

[13] = test system: PPARg DBDmut:RXRa IVT, anti-PPARg (DBD mutation: PPARg1 K132A/R137A, NR concentration 270 nM, RXRa partner concentration 90 nM)
Procedure, shortened: as §1

[14] = test system: PPARg DBDmut IVT, anti-PPARg (DBD mutation: PPARg1 K132A/R137A, NR concentration 270 nM)
Procedure, shortened: as §1

[15] = test system: PPARg homodimer (NR concentration 180 nM)
Procedure, shortened: as §1

[16] = test system: PXR:RXRa (NR concentration 270 nM, RXRa partner concentration 90 nM)
Procedure, shortened: as §1

[17] = test system: PXR homodimer (NR concentration 270 nM)
Procedure, shortened: as §1

[18] = test system: RARa:RXR (NR concentration 270 nM, RXRa partner concentration 90 nM)
Procedure, shortened: as §1

[19] = test system: RARa homodimer (NR concentration 270 nM)
Procedure, shortened: as §1

[20] = test system: RARb:RXRa (NR concentration 270 nM, RXRa partner concentration 90 nM)
Procedure, shortened: as §1

Sequence	PBM binding z-score [1]	PBM binding z-score [2]	PBM binding z-score [3]	PBM binding z-score [4]	PBM binding z-score [5]	PBM binding z-score [6]	PBM binding z-score [7]	PBM binding z-score [8]	PBM binding z-score [9]	PBM binding z-score [10]	PBM binding z-score [11]	PBM binding z-score [12]	PBM binding z-score [13]	PBM binding z-score [14]	PBM binding z-score [15]	PBM binding z-score [16]	PBM binding z-score [17]	PBM binding z-score [18]	PBM binding z-score [19]	PBM binding z-score [20]
TGGCCTAGGTCATTGGGCCAGTATAGTACGCATC	4.33	2.98	-0.242	1.44	-0.839	3.79	3.3	3.34	0.438	2.2	1.95	3.78	-0.594	-1.26	1.98	1.4	-0.797	1.97	-0.131	3.72
GATACAGGGTCAAGGCCAGACTACGCGTATTGAT	6.8	3.95	0.21	3.72	-0.0563	5.69	6.16	5.88	2.85	4.87	2.8	3.83	0.238	0.461	2.54	4.03	0.191	4.98	0.813	4.6
CTCGAAAGGTCGGTTGAAGTGAGTATACGGATAA	1.48	1.58	-0.00237	1.54	0.166	2.45	0.257	1.02	0.428	0.796	-0.0991	0.86	0.362	0.582	0.716	1.17	0.13	1.38	0.453	3
ACTATTAGTTGAGACGAGGGCATCCGATAGGTTG	0.433	-0.0452	0.0875	-0.216	0.112	0.0329	0.689	-0.118	0.0451	0.0642	0.0561	-0.111	1.09	0.274	-0.612	1.7	0.926	0.817	0.577	0.742
CCGACTGGGGCAGGGTTACCATAACGCACAGCCA	0.198	0.487	-0.443	0.866	-0.609	1.41	1.77	1.98	0.254	1.44	1.51	2.47	-0.73	-1.24	0.145	0.395	-0.445	0.895	-0.407	0.803
CAAACTAGGTCACCTGAAGGTCAAAGTCCGCATG	5.8	5.89	5.41	5.04	1.6	5.79	9.15	7.17	5.48	7.17	8.35	8.25	1.4	0.822	7.4	5.61	2.75	7.1	2.19	5.14
GGATCGAGGGCAAGTTGATAGCAGAGTTTGATGG	0.982	0.317	-0.184	0.122	0.0808	1.42	0.962	0.758	0.0505	0.387	3.34	2.56	-0.16	-0.137	1.07	0.76	0.825	0.165	0.158	2.49
AGAATGAGGTTACCAAACATCAGGGAAACGCTTG	2.02	2	-0.389	1.31	-0.323	3.21	2.42	2.19	1.04	1.8	4	3.04	1.44	0.505	0.76	0.954	-0.13	1.59	-0.309	1.82
GTTGCTAGGTCAGGTTGGTCAGCTAACGGGTACG	1.81	1.32	0.459	0.947	0.434	1.68	0.88	1.31	-0.115	0.452	2.88	3.16	0.283	-0.614	1.29	0.651	0.178	0.933	0.798	3.4
GATACAGGGTCAGCTAGAGGCCAGTGTATGGAAA	4.14	2.46	-0.408	2.42	-0.768	4.11	3.25	3	1.16	1.86	0.823	2.25	0.256	-0.378	3.5	3.29	0.17	4.54	-0.191	4.15
CAAACTAAGTCAAGGTCAAAGTCGGTTTGTGCCA	4.9	5.29	5.4	4.15	1.52	4.7	2.82	3.64	1.62	2.78	2.53	3.35	0.787	0.588	2.93	4.73	2.29	4.9	1.46	4.13
ACTAGTTGATCAGCTGAGGTCACACACAATTCGG	3.31	2.93	1.91	3.51	0.605	3.89	1.6	2.33	0.574	1.42	0.672	2.14	0.806	1.68	2.57	4.97	2.19	4.95	0.417	3.22
ATCGAAAGGGCGAGGTGAGTATAGAGAAAGGGAA	0.707	0.563	-0.0358	0.463	0.173	1.38	0.612	0.445	0.457	0.394	-0.0167	0.793	0.764	0.945	0.793	0.415	0.345	0.69	0.319	2.09
CGTCCACGGTCATAGGAGGTCAGTGAAGACAGAT	2.58	4.52	2.1	2.15	-0.643	2.16	0.881	0.977	-0.0793	0.32	0.0707	2.02	-0.535	-1.15	1.73	3.88	0.754	2.6	0.207	3.65
CAAACTAGGTCACGAAAGGTCAATGTCGAATGAC	7.08	7.86	6.57	7.03	1.87	6.73	10.3	8.29	6.83	8.33	8.46	9.35	5.05	3.62	4.79	6.78	1.92	7.1	1.91	5.86
TGTCAAACTTCAAAGGTAACGTAAGTATCCACAC	0.417	0.363	-0.174	0.695	0.266	0.877	0.587	0.784	0.906	0.841	-0.251	1.47	0.991	1.2	0.478	0.345	-0.16	0.522	0.335	0.94
CGAACTCGGTCAAGGACAGTGAATCTCCGCACGC	0.923	0.427	-0.214	-0.232	-0.75	0.927	0.826	0.618	-0.54	-0.129	3.2	2.25	-0.0732	-0.272	-0.336	0.0143	-0.196	0.378	-0.323	2.62
TCTTGCAGATCAAAGGTTAAGAAAGCCGAAGCCT	1.5	1.61	-0.333	1.79	-0.606	4.12	5.83	6.41	5.71	6.62	0.914	2.37	0.0487	-1.09	0.464	1.72	-0.464	2.7	-0.444	1.7
GGAACCAGGGCAAGTTGATAGCAGAGTTTGATGG	1.5	0.969	0.225	0.866	0.488	1.54	1.17	0.853	-0.119	0.257	4.63	3.75	0.246	1.22	1.02	0.554	0.742	0.217	0.68	2.26
ATCTCTCGGTAACCAAGTTCAGTGAATGCCGAAC	0.00199	0.567	1.33	0.672	0.975	0.668	-0.0283	0.289	-0.287	0.0566	-0.264	0.594	0.5	0.409	0.702	1.85	1.8	0.427	0.774	0.997
TCATATAGTTAAAAGGTGAAAGTCGGTGTGGTAA	1.74	1.98	0.272	1.98	0.21	3.42	3.17	5.23	5.04	5.39	3.12	2.36	1.13	0.7	2.01	1.38	0.951	2.72	2.03	2.02
AGAACGAGGGCAAGCTGAGTTGATAGCAGAGTAG	0.521	0.295	-0.476	0.14	-0.878	1.4	1.32	1.19	0.0687	0.484	3.94	2.42	0.0132	-0.565	0.238	1.13	0.458	0.426	-0.421	2.46
GCTAGTTGGTCAGTAAAAAGTCACACACCGGTCG	0.351	0.195	0.138	-0.0134	-0.0534	0.217	0.434	0.856	0.159	0.726	0.793	0.0874	0.0294	0.69	0.862	0.0868	-0.328	0.255	0.758	0.863
CCCTACGGGTCACTGACAGGTTATAGCATTTGGA	5.12	4.24	0.501	3.53	-0.128	5.1	3.55	3.77	0.787	2.43	0.759	2.29	-0.15	-0.444	2.79	3.54	0.381	4.28	1.02	4.02
CGAACTAGGTCAGAACGGGACAGTGAAGGATGAT	0.777	0.488	-0.316	0.113	-0.487	3.16	5.01	4.15	1.79	3.38	6.92	7.17	2.46	2.6	1.57	0.217	-0.225	0.856	-0.237	2.75
TCTTGTAGCTCAAAGGTTAAGAAAGCCGAAGCCT	0.766	1.08	-0.349	1.32	-0.747	3.36	4.77	6.09	4.64	6.1	1.21	1.99	0.0313	-0.321	0.397	1.27	-0.227	1.83	-0.437	1.61
GCTGCTAGGCCAACTGATGGTCAGCTAAAGCTCG	-0.828	-0.78	-0.908	-1.3	-1.01	-1.2	-0.468	-0.849	-1.22	-1.14	1.28	-0.0931	-1.27	-1.3	-0.811	-0.987	-0.793	-0.653	-1.39	0.829
TCTTGTAGATCAATAGAGGTTAAGTAAGTGCGCT	1.18	3.63	0.745	1.96	-0.0782	2.03	0.0612	1.68	2.63	2.16	1.78	1.22	0.705	0.692	0.3	3.96	0.52	2	0.239	0.993
